The source of these data is PubChem BioAssay (NCATS).

The structures appear in SMILES notation. Records with an inconclusive call do not appear. A number with no mark means an inactive call. The call rests on the fitted dose curve; in most records, active means well fitted inhibition curve with a large enough effect; inconclusive means small, poorly fitted or top-dose-only effect; inactive means flat fitted curve, though single readings scatter.
On the % scale 0 is the no-effect control and ±100 the full control effect.

Calcium and integrin-binding protein 1 (Homo sapiens), sequence (Q99828 whole entry, looked up): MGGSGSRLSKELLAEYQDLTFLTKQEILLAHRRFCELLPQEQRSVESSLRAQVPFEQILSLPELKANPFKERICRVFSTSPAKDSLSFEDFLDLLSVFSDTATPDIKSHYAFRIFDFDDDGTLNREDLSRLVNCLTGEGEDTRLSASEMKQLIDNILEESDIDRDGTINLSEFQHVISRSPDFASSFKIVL

The target of this assay is Calcium and integrin-binding protein 1 (Homo sapiens) (UniProt Q99828). Nature of the assay: Primary qHTS for Identification of Calcium Integrin Binding Protein 1 (CIB1) Competitor (AID 1508620). Further: top concentration of the series differs between compounds. Particulars: CIB1-GST / FITC-alphaIIb peptide fluorescence polarization; series mostly up to 114 µM; activity change, negative = inhibition: at the top concentration. A digest of the protocol:
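Fluorescence polarization competition: GST-tagged CIB1 (1 uM final) preincubated with compound 15 min at room temperature, then FITC-labelled alphaIIb peptide (100 nM final) added. After 15 min at room temperature, polarization read at Ex 480/Em 540.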
Background: In qHTS, concentration-response curves come from the screen itself.
As for `CCOC(=O)CCC(=O)Nc1ncnc2c1C(c1ccccc1)c1c(ccc3ccccc13)O2` (centres undefined), the “activity change, negative = inhibition” value was 2.76%.

In the case of `CC(C)(C)OC(=O)N1CCN(c2ccc(NCc3cccc(-c4ccc(C#N)cc4)n3)cc2)CC1`, the “activity change, negative = inhibition” value is -0.84%.

As for `COC/C=C/c1cc(F)c(S(=O)(=O)N2CCN(S(=O)(=O)c3ccc4c(c3)OCCO4)CC2)cc1F`, the “activity change, negative = inhibition” value was -2.4%.

For `COc1ccc(C(=O)N(Cc2ccco2)Cc2cccs2)c(O)c1`, the “activity change, negative = inhibition” value was -9.63%.

Consider `FC(F)(F)c1cccc(N2CCN(C(=S)Nc3ccncc3)CC2)c1`, for which the “activity change, negative = inhibition” value is 2.08%.

For the molecule `CC(=O)c1ccc(N2CCN(S(=O)(=O)c3ccc4c(c3)oc(=O)n4C)CC2)cc1`, the “activity change, negative = inhibition” value is 5.68%.

For `C(=C/c1cccs1)/c1ccncc1`, the “activity change, negative = inhibition” value is -0.322%.

As to `CC(=O)Nc1sc2c(c1-c1ccc(C)cc1)CCNC2`, the “activity change, negative = inhibition” value was 7.75%.

As to `N#Cc1ccc(S(=O)(=O)N2CCN(S(=O)(=O)c3ccc4c(c3)OCCO4)CC2)cc1`, the “activity change, negative = inhibition” value was -2.97%.

As to `Clc1cccc(-c2ccc3ncnc(NCc4cccnc4)c3c2)c1`, the “activity change, negative = inhibition” value is -1.78%.

As for `Cc1ccc(OCCn2c(CCNC(=O)/C=C/c3ccccc3)nc3ccccc32)cc1`, the “activity change, negative = inhibition” value is 32.6%.

As to `O=C1CCCC2=C1C1(CCC1)N=C(Nc1nc3ccccc3o1)N2`, the “activity change, negative = inhibition” value was -22.2%.

Consider `COc1cccc(C2C(C#N)=C(NC(=O)CCc3ccccc3)Oc3ccc4ccccc4c32)c1` (centres undefined), for which the “activity change, negative = inhibition” value is 0.454%.

In the case of `Cc1ccc(NS(=O)(=O)c2ccc3c(c2)CCC(=O)N3C)cc1Cl`, the “activity change, negative = inhibition” value was -5.4%.

As to `Cn1nnnc1Sc1ncnc2scc(-c3cccc(S(C)(=O)=O)c3)c12`, the “activity change, negative = inhibition” value was -1.91%.

As to `CN(C)CCCNC(=O)c1ccc(-c2cnc3c(O)cccc3c2)cc1`, the “activity change, negative = inhibition” value is -18.9%.

On to `O=S1(=O)N=C(Oc2cccc(Br)c2)c2ccccc21`, for which the “activity change, negative = inhibition” value was -3%.

In the case of `Cc1cc(C)n2ncc(C(=O)Nc3cccc(C(F)(F)F)c3)c2n1`, the “activity change, negative = inhibition” value is -1.6%.

For the molecule `O=C(Cc1ccccc1)Nc1ncnc2c1C(c1ccccc1)c1c(ccc3ccccc13)O2` (centres undefined), the “activity change, negative = inhibition” value was 7.96%.

Regarding `CC(=O)Nc1sc2c(c1-c1ccc3c(c1)CCO3)CCNC2`, the “activity change, negative = inhibition” value was 1.43%.

`O=C(O)c1cccc2c1C(=O)N(c1ccccc1)C2`: the “activity change, negative = inhibition” value was 1.54%.

On to `COc1ccc(NC(=O)C(OC(=O)CNC(=O)c2ccccc2)c2ccccc2)c(C)c1` (centres undefined), for which the “activity change, negative = inhibition” value was -2.14%.

Consider `Cc1ccc(NS(=O)(=O)c2ccc3c(c2)CCN(C(=O)C(F)(F)F)C3)cc1C`, for which the “activity change, negative = inhibition” value was 2.89%.

With `CC(=O)Nc1sc2c(c1-c1cccc(F)c1)CCNC2`, the “activity change, negative = inhibition” value is 8.66%.
